In PubChem BioAssay (EPA / NIEHS) one finds outcome and AC50 data, which are given here for 6 compounds.

Inconclusive results are not listed. Active and inactive are the calls of the source. How the source made its calls, unless noted: active means hit-call score of the fitted dose curve at least 0.9, where 1 is the maximum; inactive means score below 0.9.

Experiment [1] in a line: ATG_NFI_CIS: Attagene CIS-FACTORIAL HepG2 Assay for human Nuclear Factor I (NFI) (AID 2282989). As to conditions: HepG2 cis-regulatory reporter, NFI response element transcription; actives raise or lower the signal. The procedure, abridged:
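Reporter transcription driven by endogenous transcription factors in HepG2 cells; 24 h treatment. Quantitation by labelled RT-PCR fragments on capillary electrophoresis, gain- or loss-of-signal relative to DMSO.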

Experiment [2] has as its target Myc proto-oncogene protein (Homo sapiens) (UniProt P01106). Nature of the experiment: ATG_Myc_CIS: Attagene CIS-FACTORIAL HepG2 Assay for human Myelocytomatosis (Myc) Proto-Oncogene Transcription Factor (AID 2282990). The following applies: HepG2, Attagene cis-reporter transcription factor activity; actives raise or lower the signal. The procedure, abridged: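 DMSO-normalised, bidirectionally fitted reporter mRNA signal. HepG2 cells transfected with cis reporter constructs, treated 24 h; transcripts detected by RT-PCR, 6-FAM primer extension and CE.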

Experiment [3] is described as follows: ATG_NF_kB_CIS: Attagene CIS-FACTORIAL HepG2 Assay for human Nuclear Factor Kappa B (NF-kB) (AID 2282991). The following applies: HepG2 Attagene cis-factorial NF-kB reporter mRNA; actives raise or lower the signal. The procedure, abridged:
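Read-out: reporter transcript levels quantified by RT-PCR plus capillary electrophoresis of 6-FAM-labelled, HpaI-cut fragments. Transfected HepG2 cells, 24 h compound exposure, endogenous NF-kB-driven cis element; gain or loss scored versus DMSO.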

Experiment [4] has as its target human Peroxisome Proliferator-activated Receptor delta (PPARd), PPARD (gene 5467) (UniProt Q03181). Nature of the experiment: ATG_PPARd_TRANS: Attagene TRANS-FACTORIAL HepG2 Assay for human Peroxisome Proliferator-activated Receptor delta (PPARd) (AID 2283002; active means hit-call score of the fitted dose curve at least 0.9, where 1 is the maximum). The procedure, abridged: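 Measured quantity: GAL4-UAS reporter transcript induction in HepG2 after 24 h chemical dosing, with NR-Gal4 chimeras supplied by transient transfection. Detection by RT-PCR and capillary electrophoresis; upward fit against DMSO.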

Experiment [5] addresses Retinoic acid receptor alpha (Homo sapiens) (UniProt P10276). Briefly: ATG_RARa_TRANS: Attagene TRANS-FACTORIAL HepG2 Assay for human Retinoic Acid Receptor alpha (RARa) (AID 2283005; active means hit-call score of the fitted dose curve at least 0.9, where 1 is the maximum). The procedure, abridged: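 HepG2 cells transiently transfected with multiple reporter units expressing chimeric RARα-GAL4 fusion, with GAL4-UAS-driven reporters. After 24 h compound exposure, reporter mRNA induction quantified by RT-PCR and capillary electrophoresis with fluorescent labeling; gain-of-signal fitted relative to DMSO control.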

Experiment [6] deals with Peroxisome proliferator-activated receptor gamma (Homo sapiens) (UniProt P37231). Nature of the experiment: ATG_PPARg_TRANS: Attagene TRANS-FACTORIAL HepG2 Assay for human Peroxisome Proliferator-activated Receptor-gamma (PPARg) (AID 2283007; active means hit-call score of the fitted dose curve at least 0.9, where 1 is the maximum). The procedure, abridged: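 Read-out: reporter mRNA induction, detected by fluorescence after RT-PCR and capillary electrophoresis. Transiently transfected human HepG2 liver cells carrying a chimeric NR-Gal4 construct were dosed for 24 h; activity was fitted upward relative to DMSO.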
Chain of Peroxisome proliferator-activated receptor gamma (Homo sapiens) (P37231 whole entry, looked up, the tested form may be a part): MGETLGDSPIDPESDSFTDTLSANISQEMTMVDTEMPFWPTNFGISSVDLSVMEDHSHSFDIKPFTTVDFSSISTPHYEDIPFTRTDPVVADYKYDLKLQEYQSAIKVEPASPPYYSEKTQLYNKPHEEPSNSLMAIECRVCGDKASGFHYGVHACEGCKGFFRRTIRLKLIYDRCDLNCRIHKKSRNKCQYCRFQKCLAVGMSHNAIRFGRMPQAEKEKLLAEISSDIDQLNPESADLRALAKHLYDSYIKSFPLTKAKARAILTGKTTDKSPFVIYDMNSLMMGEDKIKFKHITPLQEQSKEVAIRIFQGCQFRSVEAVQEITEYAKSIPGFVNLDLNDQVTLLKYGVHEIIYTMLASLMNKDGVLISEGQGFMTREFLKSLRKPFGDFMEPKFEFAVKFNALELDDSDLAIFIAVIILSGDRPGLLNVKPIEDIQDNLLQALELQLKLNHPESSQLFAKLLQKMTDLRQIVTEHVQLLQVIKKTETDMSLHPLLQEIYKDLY

Experiment [7] has as its target Nuclear receptor subfamily 1 group I member 2 (Homo sapiens) (UniProt O75469). Briefly: ATG_PXR_TRANS: Attagene TRANS-FACTORIAL HepG2 Assay for human Pregnane X Receptor (PXR) (AID 2283008; active means hit-call score of the fitted dose curve at least 0.9, where 1 is the maximum). The procedure, abridged:
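HepG2 cells transiently transfected with GAL4-UAS reporter units and PXR-Gal4 chimera, exposed 24 h. Reporter mRNA quantified by RT-PCR, fluorescent labelling, HpaI digestion and capillary electrophoresis; gain of signal vs DMSO.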

Experiment [8] deals with human RAR-related Orphan Receptor beta (RORb), RORB (gene 6096) (UniProt Q92753). Nature of the experiment: ATG_RORb_TRANS: Attagene TRANS-FACTORIAL HepG2 Assay for human RAR-related Orphan Receptor beta (RORb) (AID 2283010; active means hit-call score of the fitted dose curve at least 0.9, where 1 is the maximum). The procedure, abridged: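 HepG2 cells transiently transfected with GAL4-UAS reporter units expressing chimeric NR-Gal4 protein; reporter mRNA measured 24 h after dosing by RT-PCR, 6-FAM labelling and capillary electrophoresis. Gain-of-signal fitted relative to DMSO baseline.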
Chain of human RAR-related Orphan Receptor beta (RORb), RORB (gene 6096) (Q92753 whole entry, looked up, the tested form may be a part): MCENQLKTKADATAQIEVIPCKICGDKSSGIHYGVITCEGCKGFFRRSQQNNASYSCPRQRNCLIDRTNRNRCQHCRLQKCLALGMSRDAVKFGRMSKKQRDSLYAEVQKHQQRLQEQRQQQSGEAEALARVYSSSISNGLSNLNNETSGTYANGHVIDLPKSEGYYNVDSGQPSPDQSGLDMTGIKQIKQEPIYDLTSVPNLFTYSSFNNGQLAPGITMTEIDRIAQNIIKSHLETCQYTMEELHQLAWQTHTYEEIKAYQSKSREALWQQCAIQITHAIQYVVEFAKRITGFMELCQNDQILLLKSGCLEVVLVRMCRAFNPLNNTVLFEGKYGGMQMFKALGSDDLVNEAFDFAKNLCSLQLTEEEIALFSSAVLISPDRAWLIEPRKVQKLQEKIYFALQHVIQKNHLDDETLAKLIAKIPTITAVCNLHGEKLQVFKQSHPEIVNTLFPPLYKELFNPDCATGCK

A short description of experiment [9]: ATG_Oct_MLP_CIS: Attagene CIS-FACTORIAL HepG2 Assay for human Octamer-Binding Transcription Factor (Oct) (AID 2282993). As to conditions: HepG2 Attagene cis-factorial Oct reporter, mRNA; actives raise or lower the signal. The procedure, abridged: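 Transfected HepG2 cells, 24 h treatment. Reporter mRNA quantified by RT-PCR–capillary electrophoresis; bidirectional fitting against DMSO.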

Experiment [10] deals with human Peroxisome Proliferator-activated Receptor alpha (PPARa), PPARA (gene 5465) (UniProt Q07869). Briefly: ATG_PPARa_TRANS: Attagene TRANS-FACTORIAL HepG2 Assay for human Peroxisome Proliferator-activated Receptor alpha (PPARa) (AID 2283001; active means hit-call score of the fitted dose curve at least 0.9, where 1 is the maximum;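 on AC50: potency for gain of reporter signal over DMSO so agonist or activator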). The procedure, abridged:
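Gain-of-signal endpoint: reporter mRNA induction relative to DMSO, detected by fluorescent RT-PCR and capillary electrophoresis. HepG2 cells transiently carried GAL4-UAS-driven reporter units plus NR-Gal4 fusion; exposure lasted 24 h.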

The target of experiment [11] is Cellular tumor antigen p53 (Homo sapiens) (UniProt P04637). Briefly: ATG_p53_CIS: Attagene CIS-FACTORIAL HepG2 Assay for human p53 Transcription Factor (AID 2282994). As to conditions: HepG2 p53 cis-element reporter, Attagene mRNA; actives raise or lower the signal. The procedure, abridged: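 HepG2 cells transiently transfected with cis-regulated multiple reporter transcription units, dosed 24 h. Reporter mRNA measured by RT-PCR, 6-FAM primer extension, HpaI digestion and capillary electrophoresis; bidirectional fit relative to DMSO.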
Chain of Cellular tumor antigen p53 (Homo sapiens) (P04637 whole entry, looked up): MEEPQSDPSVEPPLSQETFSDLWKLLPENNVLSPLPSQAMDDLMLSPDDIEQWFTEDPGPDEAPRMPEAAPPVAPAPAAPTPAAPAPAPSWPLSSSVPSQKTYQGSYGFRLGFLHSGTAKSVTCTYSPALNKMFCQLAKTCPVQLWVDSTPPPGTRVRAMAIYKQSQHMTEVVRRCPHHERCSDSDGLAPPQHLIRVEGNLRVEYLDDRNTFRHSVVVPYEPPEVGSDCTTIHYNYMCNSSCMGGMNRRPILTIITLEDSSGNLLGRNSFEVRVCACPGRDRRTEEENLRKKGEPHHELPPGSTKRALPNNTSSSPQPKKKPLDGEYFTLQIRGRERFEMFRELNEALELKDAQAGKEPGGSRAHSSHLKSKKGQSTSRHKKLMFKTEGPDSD

The nature of experiment [12]: ATG_NRF2_ARE_CIS: Attagene CIS-FACTORIAL HepG2 Assay for human Nuclear Factor Erythroid 2 Related Factor 2 (NFR2) response to Antioxidant Response Elements (ARE) (AID 2282992).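 On AC50: reporter mRNA level measured by RT-PCR and capillary electrophoresis fluorescence.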 As to conditions: HepG2 Attagene ARE/NRF2 reporter, transcription factor activity; actives raise or lower the signal. The procedure, abridged: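 HepG2 cells transiently transfected with multiplexed cis-element reporter constructs, 24 h after chemical dosing; reporter mRNA quantified by RT-PCR, fluorescent primer extension, HpaI digestion and capillary electrophoresis. Bidirectional fit relative to DMSO.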

Experiment [13] in a line: BSK_3C_TissueFactor: BioMAP Diversity Plus: 3C Assay for Tissue Factor Biomarker Activity (AID 2282997). The following applies: BioMAP 3C HUVEC, tissue factor biomarker readout; actives raise or lower the signal. The procedure, abridged: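 HUVEC were treated 24 h, then surface tissue factor measured by ELISA and fitted bidirectionally against DMSO. Parallel SRB total-protein staining assessed overt cytotoxicity at the same time point.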

Experiment [14] in a line: BSK_3C_uPAR: BioMAP Diversity Plus: 3C Assay for Urokinase-type plasminogen activator receptor (uPAR) Biomarker Activity (AID 2282998). As to conditions: BioMAP 3C HUVEC, uPAR biomarker ELISA; actives raise or lower the signal. The procedure, abridged:
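Readout: ELISA for surface uPAR. System: human umbilical vein endothelial primary cells, 24 h after chemical exposure. Analysis: bidirectional fit, DMSO baseline.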
For orientation: ELISA stands for enzyme-linked immunosorbent assay.

Experiment [15] in a line: BSK_3C_VCAM1: BioMAP Diversity Plus: 3C Assay for Vascular cell adhesion molecule 1 (VCAM1) Biomarker Activity (AID 2282999). As to conditions: BioMAP 3C HUVEC, VCAM1 ELISA, cytokine-stimulated; actives raise or lower the signal. The procedure, abridged:
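Human umbilical vein endothelial cells were dosed with compound for 24 h, after which cell-surface VCAM-1 was quantified by ELISA. Bidirectional curve fitting used DMSO as negative control and activity baseline.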

A short description of experiment [16]: BSK_4H_Eotaxin3: BioMAP Diversity Plus: 4H Assay for Eotaxin 3 Biomarker Activity (AID 2283000).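 Further: CCL26 protein level quantified by ELISA in parallel with SRB cytotoxicity check.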 As to conditions: primary human endothelial cells (HUVEC); actives raise or lower the signal. The procedure, abridged:
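Eotaxin-3 (CCL26) levels were measured by ELISA in HUVEC primary cultures 24 h post-dosing. Gain or loss of signal was fitted in both directions, with DMSO serving as baseline and negative control.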

Read-out in experiment [17]: Intercellular Adhesion Molecule 1 (ICAM1), ICAM1 (gene 3383)
Nature of the experiment: BSK_3C_ICAM1: BioMAP Diversity Plus: 3C Assay for Intercellular Adhesion Molecule 1 (ICAM1) Biomarker Activity (AID 2283003). The following applies: primary human endothelial cells (HUVEC); actives raise or lower the signal. The procedure, abridged: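 HUVEC primary cells stimulated under 3C conditions; ICAM1 measured by ELISA 24 h after compound dosing. Curves fitted bidirectionally against the DMSO baseline. Overt cytotoxicity checked by SRB staining of parallel cultures.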

The nature of experiment [18]: BSK_3C_Proliferation: Cell Proliferation Assessment in the BioMAP Diversity Plus: 3C Assay (AID 2283006). The following applies: primary human endothelial cells (HUVEC). The procedure, abridged:
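Subconfluent HUVEC (3C system) cultured with chemical; relative cell number read at 48 h by sulforhodamine B total-protein staining (0.1% SRB after 10% TCA fixation, 560 nm). Bidirectional fit relative to DMSO.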

The target of experiment [19] is human Retinoic Acid Receptor gamma (RARg), RARG (gene 5916) (UniProt P13631). Nature of the experiment: ATG_RARg_TRANS: Attagene TRANS-FACTORIAL HepG2 Assay for human Retinoic Acid Receptor gamma (RARg) (AID 2283009; active means hit-call score of the fitted dose curve at least 0.9, where 1 is the maximum). The procedure, abridged:
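HepG2 transiently transfected with GAL4-UAS reporter units and chimeric NR-Gal4 constructs; 24 h compound exposure. Reporter mRNA quantified by RT-PCR, FAM labeling, HpaI digestion and capillary electrophoresis; gain-of-signal versus DMSO.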

Chain of Retinoic acid receptor alpha (Homo sapiens) (P10276 whole entry, looked up, the tested form may be a part): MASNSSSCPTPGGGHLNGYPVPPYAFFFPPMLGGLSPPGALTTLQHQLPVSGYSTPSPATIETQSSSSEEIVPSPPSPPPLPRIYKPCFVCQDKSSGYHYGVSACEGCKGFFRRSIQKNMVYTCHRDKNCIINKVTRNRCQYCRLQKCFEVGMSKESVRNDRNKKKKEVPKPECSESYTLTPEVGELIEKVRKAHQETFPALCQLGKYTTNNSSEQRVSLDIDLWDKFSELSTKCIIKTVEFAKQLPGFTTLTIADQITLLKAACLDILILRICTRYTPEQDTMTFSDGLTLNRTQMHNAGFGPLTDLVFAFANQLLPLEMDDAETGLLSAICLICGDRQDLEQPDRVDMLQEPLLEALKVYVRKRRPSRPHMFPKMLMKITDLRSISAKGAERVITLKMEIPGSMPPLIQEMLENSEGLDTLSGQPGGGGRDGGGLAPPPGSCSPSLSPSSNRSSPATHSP
Chain of Myc proto-oncogene protein (Homo sapiens) (P01106 whole entry, looked up): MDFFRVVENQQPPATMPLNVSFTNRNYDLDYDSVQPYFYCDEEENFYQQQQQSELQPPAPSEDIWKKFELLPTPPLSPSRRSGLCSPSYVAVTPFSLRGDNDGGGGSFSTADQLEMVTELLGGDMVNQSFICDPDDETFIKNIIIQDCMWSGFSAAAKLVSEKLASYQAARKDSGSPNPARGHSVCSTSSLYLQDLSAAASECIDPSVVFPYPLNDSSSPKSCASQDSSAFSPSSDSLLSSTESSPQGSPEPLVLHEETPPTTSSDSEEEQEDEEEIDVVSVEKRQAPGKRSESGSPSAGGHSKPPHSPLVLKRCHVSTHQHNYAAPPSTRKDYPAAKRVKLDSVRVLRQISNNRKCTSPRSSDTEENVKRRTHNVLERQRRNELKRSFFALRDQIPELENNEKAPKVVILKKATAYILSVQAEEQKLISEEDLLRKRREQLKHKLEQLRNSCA
Chain of Nuclear receptor subfamily 1 group I member 2 (Homo sapiens) (O75469 whole entry, looked up, the tested form may be a part): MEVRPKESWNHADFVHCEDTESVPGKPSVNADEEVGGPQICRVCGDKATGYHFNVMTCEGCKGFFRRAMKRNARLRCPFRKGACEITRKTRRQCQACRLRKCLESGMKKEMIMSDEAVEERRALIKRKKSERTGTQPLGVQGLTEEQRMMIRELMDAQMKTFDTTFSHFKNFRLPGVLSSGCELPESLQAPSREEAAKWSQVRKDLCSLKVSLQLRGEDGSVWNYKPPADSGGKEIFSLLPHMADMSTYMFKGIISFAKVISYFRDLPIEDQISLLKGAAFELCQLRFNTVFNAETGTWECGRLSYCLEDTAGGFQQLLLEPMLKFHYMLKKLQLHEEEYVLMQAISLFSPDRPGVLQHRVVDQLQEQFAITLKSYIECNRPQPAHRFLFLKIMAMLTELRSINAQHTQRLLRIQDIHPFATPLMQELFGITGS
Chain of human Peroxisome Proliferator-activated Receptor alpha (PPARa), PPARA (gene 5465) (Q07869 whole entry, looked up, the tested form may be a part): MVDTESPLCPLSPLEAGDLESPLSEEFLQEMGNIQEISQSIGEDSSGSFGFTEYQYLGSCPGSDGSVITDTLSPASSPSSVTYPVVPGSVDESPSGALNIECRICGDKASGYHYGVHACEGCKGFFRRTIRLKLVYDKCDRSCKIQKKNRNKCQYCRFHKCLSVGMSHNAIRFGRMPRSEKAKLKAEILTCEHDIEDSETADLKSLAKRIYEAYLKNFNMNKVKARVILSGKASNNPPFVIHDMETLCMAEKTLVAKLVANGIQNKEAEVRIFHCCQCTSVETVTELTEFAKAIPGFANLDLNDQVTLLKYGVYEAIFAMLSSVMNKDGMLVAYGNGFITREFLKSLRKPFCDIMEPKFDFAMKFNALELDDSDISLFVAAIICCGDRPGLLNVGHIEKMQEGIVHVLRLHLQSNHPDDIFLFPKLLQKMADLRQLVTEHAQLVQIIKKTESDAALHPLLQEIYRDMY
Chain of human Peroxisome Proliferator-activated Receptor delta (PPARd), PPARD (gene 5467) (Q03181 whole entry, looked up, the tested form may be a part): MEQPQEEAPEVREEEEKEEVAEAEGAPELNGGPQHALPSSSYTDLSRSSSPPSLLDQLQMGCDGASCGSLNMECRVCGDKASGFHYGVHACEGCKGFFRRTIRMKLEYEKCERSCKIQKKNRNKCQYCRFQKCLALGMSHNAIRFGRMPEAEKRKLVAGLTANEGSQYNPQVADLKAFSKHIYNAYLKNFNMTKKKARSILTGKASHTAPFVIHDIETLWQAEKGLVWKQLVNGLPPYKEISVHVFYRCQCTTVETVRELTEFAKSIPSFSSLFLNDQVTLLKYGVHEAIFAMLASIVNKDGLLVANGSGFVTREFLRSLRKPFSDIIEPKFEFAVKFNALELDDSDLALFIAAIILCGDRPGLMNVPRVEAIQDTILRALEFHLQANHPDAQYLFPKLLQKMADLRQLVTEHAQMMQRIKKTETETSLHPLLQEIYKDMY
Chain of human Retinoic Acid Receptor gamma (RARg), RARG (gene 5916) (P13631 whole entry, looked up, the tested form may be a part): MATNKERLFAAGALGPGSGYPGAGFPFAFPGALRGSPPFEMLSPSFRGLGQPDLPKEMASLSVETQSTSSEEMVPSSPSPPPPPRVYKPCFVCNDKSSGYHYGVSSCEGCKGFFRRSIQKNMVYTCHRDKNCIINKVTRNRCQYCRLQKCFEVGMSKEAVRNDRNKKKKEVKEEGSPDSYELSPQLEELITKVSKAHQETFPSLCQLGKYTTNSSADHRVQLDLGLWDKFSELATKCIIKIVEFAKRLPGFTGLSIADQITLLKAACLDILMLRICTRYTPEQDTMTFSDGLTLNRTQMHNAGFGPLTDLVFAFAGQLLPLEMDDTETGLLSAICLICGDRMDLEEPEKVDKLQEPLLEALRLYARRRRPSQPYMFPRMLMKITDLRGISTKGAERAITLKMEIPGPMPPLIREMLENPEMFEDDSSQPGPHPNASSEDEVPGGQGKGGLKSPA

For `Cc1ccc(C2OC[C@@H]3OC(c4ccc(C)cc4)O[C@H]([C@H](O)CO)[C@@H]3O2)cc1` (stereo partly drawn), the call in [1], in experiment [2], in experiment [3], in experiment [4], in experiment [5] and in [6] was inactive. In addition, the call in [7] and in experiment [8] was inactive.
For the compound `CCN(CC)c1ccc(C(=O)c2ccccc2C(=O)O)c(O)c1`, the result in experiment [1], in [2], in [3], in [9] and in experiment [10] was inactive. In addition, the concentration at half-maximal activity (AC50) in experiment [7] was 0.611 µM (active).
Regarding `c1ccc(CCCc2ccncc2)cc1`, the outcome in experiment [1], in [2], in [3], in experiment [9], in experiment [11] and in experiment [4] was inactive. Further, the outcome in [7] was inactive. In addition, in [6], the AC50 is 13.9 µM (active).
With `C=C[Si](OC(C)=O)(OC(C)=O)OC(C)=O`, the compound was called inactive in [1], in [2], in experiment [12], in experiment [9], in experiment [11] and in [13]. Also, the result in [14], in [15], in [16], in experiment [4], in experiment [17] and in experiment [5] was inactive. Moreover, the result in experiment [18], in experiment [19] and in experiment [8] was inactive. In experiment [7], the AC50 was 4.82 µM (active).
As for `C[C@]12C=CC(=O)C=C1CC[C@@H]1[C@@H]2[C@@H](O)C[C@@]2(C)[C@H]1CC[C@]2(O)C(=O)CO`, the compound was called inactive in [1], in [2], in experiment [3], in [9], in [11] and in experiment [10]. The result in [4] and in experiment [8] was inactive. The AC50 in [7] was 25.9 µM (active).
In the case of `O=C1CCCCCCCCCCCCCCCO1`, the compound was classed as inactive in experiment [1], in [2], in experiment [9], in experiment [11], in experiment [5] and in experiment [7]. Also, in [8], the outcome was inactive. The AC50 in experiment [12] was 65.2 µM (active); in experiment [10], 54 µM (active); in [4], 143 µM (active); in experiment [6], 100 µM (active).

By AC50 is commonly meant the concentration giving half of the maximal activity seen.
